Drawing on PubChem BioAssay, this text covers activity remaining for seven compounds.

A number with no mark means an inactive call. No rule for the calls is given here.

The test relates to Aerobactin synthetase IucA (Klebsiella pneumoniae hvKP1). Kind of test: Biochemical IucA enzyme inhibition primary screen of the Spectrum library (AID 1346200).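 Also: 100% = wells without compound and 0% = wells lacking enzyme.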 The settings on record: malachite green pyrophosphate, A620, at 8 µM, hits give low values.
`CC(=O)OCC(CCn1cnc2cnc(N)nc21)COC(C)=O`: the activity remaining was 121%.
The value for `CC(COc1ccccc1)NC(C)[C@H](O)c1ccc(O)cc1` (some centres not stated) was 119%; that for `CC1=C(C(=O)O)N2C(=O)[C@@H](NC(=O)C(N)c3ccccc3)[C@H]2SC1` (some centres not stated) was 104%.
The value for `COc1c(-c2coc3cc4c(cc3c2=O)CC(OC(C)=O)C(C)(C)O4)ccc2c1C=CC(C)(C)O2` (configuration not stated) was 103%.
`COC(=O)[C@@H]1OC(=O)[C@H]2O[C@@]23[C@@]1(C)CCC1[C@@]2(C)CCC(=O)C(C)(C)C2C[C@@H](OC(C)=O)[C@]13C` (some centres not stated): the activity remaining is 109%.
Take `CC1CCC2(OC1)OC1CC3C4CC[C@H]5C[C@@H](O)CC[C@]5(C)C4CC(=O)[C@]3(C)C1C2C` (some centres not stated): the activity remaining was 94.1%.
The value for `COC(=O)c1c(Cl)c(Cl)c(C(=O)OC)c(Cl)c1Cl` was 110%.
